Assay outcomes deposited in PubChem by several laboratories.
Only some compounds are listed: those with a hit (about 3.1% of all), similar ones and a draw of the others.
ABHD5 PLIN5 PPI: ABHD5-PLIN5 interaction inhibitors, primary screen, cell lysate, split luciferase complementation, luminescence; 0.78% of 360,000 active; Perilipin-5 (Homo sapiens) + 1-acylglycerol-3-phosphate O-acyltransferase ABHD5 (Homo …; Split G. princeps luciferase complementation, 4 h; inhibition, % at 4 µM; AID 602281, 2012;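 active means inhibition above the mean inhibition across every tested compound plus 3 SD, cut at about 22% in these data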
Target sequence (Q00G26 whole entry, looked up): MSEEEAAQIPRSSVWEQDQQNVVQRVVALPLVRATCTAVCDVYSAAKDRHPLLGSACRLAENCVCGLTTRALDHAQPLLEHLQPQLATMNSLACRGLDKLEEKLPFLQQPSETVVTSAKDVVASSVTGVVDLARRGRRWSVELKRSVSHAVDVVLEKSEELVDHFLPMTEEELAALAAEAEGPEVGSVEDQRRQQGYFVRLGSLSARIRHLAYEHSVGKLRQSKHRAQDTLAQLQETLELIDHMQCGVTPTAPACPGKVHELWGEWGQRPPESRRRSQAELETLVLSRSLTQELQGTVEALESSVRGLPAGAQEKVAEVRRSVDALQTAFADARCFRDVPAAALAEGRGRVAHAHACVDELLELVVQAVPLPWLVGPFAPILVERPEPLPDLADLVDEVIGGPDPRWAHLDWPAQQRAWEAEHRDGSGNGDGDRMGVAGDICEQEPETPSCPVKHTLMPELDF
Target sequence (Q8WTS1 whole entry, looked up): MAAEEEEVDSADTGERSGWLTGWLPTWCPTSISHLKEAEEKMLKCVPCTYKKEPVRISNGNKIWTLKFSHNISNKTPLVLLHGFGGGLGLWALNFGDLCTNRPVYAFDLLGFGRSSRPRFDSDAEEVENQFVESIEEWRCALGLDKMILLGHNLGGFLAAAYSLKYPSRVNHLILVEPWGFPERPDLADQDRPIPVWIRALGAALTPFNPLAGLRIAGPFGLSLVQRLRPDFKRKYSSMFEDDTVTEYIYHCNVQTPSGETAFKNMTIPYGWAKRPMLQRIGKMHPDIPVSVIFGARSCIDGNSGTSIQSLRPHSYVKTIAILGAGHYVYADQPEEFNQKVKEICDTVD
CF NFkB block: inhibitors of PAF-induced NF-kB signaling, primary screen, cell-based, GFP fluorescence, uHTS | KKLEB NF-kB-GFP reporter, GFP fluorescence overnight | inhibition, % at 5 µM | 0.86% of 360,000 active | AID 588850, 2011;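 active means at least 50% inhibition at 5 µM, scaled per plate between neutral and stimulator controls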;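 further: PAF is a Pseudomonas aeruginosa culture filtrate used as stimulus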
Peg3 prom inh: Peg3 promoter-driven luciferase inhibitors, primary screen, cell-based, HeLa, luciferase luminescence. HeLa PEG-Prom luciferase reporter, overnight. inhibition, % at 20 µM. AID 588405, 2011. 1.7% of 360,000 active;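 active means inhibition of at least 50% at 20 µM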
TRPM1 prom inh: inhibitors of MITF-dependent TRPM1 promoter reporter, primary screen, cell-based, SK-MEL-5, single point, luciferase; SK-MEL-5 TRPM1 promoter luciferase, 24 h; inhibition, % at 12.5 µM; 0.83% of 330,000 active; AID 488899, 2010;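 active means mean inhibition across replicates of 60% or more, whatever share of single replicates reaches that level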
KKLEB tox: cytotoxicity in KKLEB CF airway cells, primary screen, cytotoxicity control for CF NF-kB inhibitor project, cell-based, uHTS, fluorescence assay plates; KKLEB CF airway cells viability, ATPlite luminescence, overnight; stronger effect = lower value; cells stimulated with P. aeruginosa culture filtrate; activity change (cytotoxicity), % at 5 µM; 0.36% of 360,000 active;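 active means corrected activity change at or below -50% at 5 µM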
HIF-2a block: HIF-2a reporter inhibitors, primary screen, luminescence, 786-0 RCC cells; 786-0 RCC cells HIF-2a reporter, luciferase luminescence, overnight; inhibition, % at 18.8 µM; 0.72% of 360,000 active; AID 624352, 2012;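 active means inhibition of the luminescence signal of 40% or more relative to plate controls, in a single-dose primary screen at 18.75 µM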
Of the large screens only hits and unclear results are named; the others gave an inactive call; ! = not confirmed by another sample.

O=C(C[C@@H]1C/C=C/CC[C@@H](Cc2ccc(F)cc2)C(=O)OC[C@H](Cc2ccccc2)NC1=O)N[C@H](CO)Cc1ccccc1	Peg3 prom inh 55
CSc1ncc(Cl)c(C(=O)Nc2ccc(NC(C)=O)cc2)n1	none
COc1cc(/C=C(\C#N)C(=O)N2CCOCC2)ccc1OCc1ccccc1	none
CC(C)Cc1ccc(C(C)/C=C2/CCC(CN3CCCCC3)C2=O)cc1 (centres undefined)	ABHD5 PLIN5 PPI 22.5, Peg3 prom inh 91.1
CC12CCC(=O)C=C1CCC1C2CCC2(C)C1CC[C@]2(O)C(=O)CO (some centres undefined)	none
O=C(CSc1nc2cc(Cl)ccc2s1)N1CCN(C(=O)c2ccco2)CC1	none
COCCNC(=O)c1cc2c(c(-c3cccc(C#Cc4ccc(OC)c(OC)c4)c3)n1)[C@H](CCO)N(S(=O)C(C)(C)C)C2 (some centres undefined)	none (no result: TRPM1 prom inh)
CCOC(=O)C(CC)/C(C)=N\NC(=O)c1ccccc1O (centres undefined)	Peg3 prom inh 54
COC(=O)c1cc(S(=O)(=O)Nc2cccc(-c3ccno3)c2)c[nH]1	none (no result: TRPM1 prom inh)
C#CCNC(=O)C[C@@H]1C[C@@]2(C(=O)OCC)CCC=C2N(Cc2ccco2)C1=O	none (no result: CF NFkB block, Peg3 prom inh, TRPM1 prom inh, KKLEB tox)
COc1ccc(CCn2c(=S)[nH]c3cc(C(=O)NCc4ccco4)ccc3c2=O)cc1OC	Peg3 prom inh 51, TRPM1 prom inh 91
[N-]=[N+]=NC1C[C@H](n2ccc(=O)[nH]c2=O)O[C@@H]1CO (some centres undefined)	KKLEB tox -61
Cc1ccc(NC(=O)C(C)S)cc1 (centres undefined)	none
COc1ccc(C(CCN2CCCC(C)C2)c2c(OC)cc(OC)c3c(C)cc(=O)oc23)cc1 (centres undefined)	none
O=C1N/C(=C\c2ccc(O)cc2)C(=O)c2ccccc21	ABHD5 PLIN5 PPI 34.5
CC1(C)Cc2c(c(N3CCOCC3)nc3snc(Br)c23)CO1	Peg3 prom inh 92.1
CC1(C)C(=O)N(c2ccccc2)C1c1ccccc1O (centres undefined)	Peg3 prom inh 52
CCn1c(SCC(=O)N(C)CCC#N)nc2cc(S(=O)(=O)N3CCOCC3)ccc21	ABHD5 PLIN5 PPI 23
NC(Cc1ccc(C(F)(F)F)cc1)c1csc(Nc2ccc(C(=O)c3ccccc3)cc2)n1 (centres undefined)	Peg3 prom inh 97 (no result: TRPM1 prom inh)
COc1ccc(-c2nc(N/N=C(\C)c3ccc(O)cc3)c3ccccc3n2)cc1	CF NFkB block 56
S=C1NC2=C(CCCC2=C2SCCCS2)C(c2ccccc2)N1 (centres undefined)	none
O=C1C=C(N2CCOCC2)c2ccccc2C1=O	CF NFkB block 85, Peg3 prom inh 101, TRPM1 prom inh 85, KKLEB tox -76
O=C(CN1CCN(S(=O)(=O)c2ccccc2)CC1)NCc1ccccc1	none
O=C(CCc1ccccc1)NNC(=O)Cc1ccccc1	none
CCn1c2ccccc2c2cc(CNCc3ccc(OC)cc3OC)ccc21	Peg3 prom inh 114
Cc1cccc(NS(=O)(=O)c2ccc(NC(=O)CN(c3cc([N+](=O)[O-])ccc3C)S(C)(=O)=O)cc2)c1	ABHD5 PLIN5 PPI 32, Peg3 prom inh 59
CC(Nc1nc(N2CCCCC2)nc2ccccc12)c1ccccc1 (centres undefined)	Peg3 prom inh 68
O=C(c1cc(-c2cccc(O)c2)on1)N1CCN(C(c2ccccc2)c2ccccc2)CC1	Peg3 prom inh 82
N#Cc1ccccc1S(=O)(=O)N1CCN(c2nc(-c3ccccc3)nc3ccccc23)CC1	none (no result: TRPM1 prom inh)
CCN(CC)C(=O)C1=C(C)N(CCC2=CCCCC2)C(=O)C(CC(=O)NCCN2CCOCC2)C1 (centres undefined)	none (no result: TRPM1 prom inh)
CCC(=O)N1CCN(c2ccccc2NC(=O)COc2cc(C)ccc2C(C)C)CC1	Peg3 prom inh 52
COc1ccc(-c2c[n+]3c4n2CCCCC4=C(c2ccc(Br)cc2)C3)cc1	TRPM1 prom inh 76.1
CC(C)C(NC(=O)OCc1ccccc1)C(=O)N1CCOCCOCCOCC1 (centres undefined)	none
COc1ccccc1C(CCNCc1ccc(N(C)C)cc1)c1ccc(OC(C)C)cc1 (centres undefined)	Peg3 prom inh 107, TRPM1 prom inh 77
O=C(O)c1cccc(S(=O)(=O)Nc2ccc([N+](=O)[O-])cc2O)c1	none
CC(C)(C)c1ccc(NC(=O)c2ccccc2)c([N+](=O)[O-])c1	none
Cn1c(NCc2ccccc2F)nc2cc(-c3cccc(Cl)c3)sc2c1=O	none (no result: TRPM1 prom inh)
Oc1ccccc1-n1c(-c2ccccc2)ccc1-c1ccccc1	Peg3 prom inh 57.4
Cc1cc(SCC(=O)OC/C(O)=C(\C#N)c2nc3ccccc3[nH]2)c(C)cc1Br	Peg3 prom inh 51
CC/C(=C\C1CCCCC1)C(NP(=O)(c1ccccc1)c1ccccc1)c1ccccc1 (centres undefined)	Peg3 prom inh 59
Oc1ccc(/C=N/Nc2ccnc3cc(Cl)ccc23)c(O)c1O	none
N=c1c2c(ncn1CCCO)Oc1c(ccc3ccccc13)C2c1ccccc1 (centres undefined)	Peg3 prom inh 72.7
O=C1ON=C(c2ccccc2)/C1=C/c1ccc(O)c(O)c1	HIF-2a block 41.1
Cc1ccc(C)c(N2CCN(CCCNC(=O)Cn3cccc3C(=O)c3ccccc3C)CC2)c1	Peg3 prom inh 107
Cc1occc1C(=O)Nc1ccccc1C#N	none
CCOC(=O)C(=O)NCC(c1cccs1)S(=O)(=O)c1ccc(F)cc1 (centres undefined)	none
COc1cccc(CCNC(=O)c2cc(COc3c(F)cccc3F)on2)c1	none
N#Cc1c2n(c3c(N)ncnc13)CCCCC2	none
CCN1CCN(Cc2ccc(NC(=O)c3cc(NC(=O)c4cc5cccc(OC)c5o4)cc(OC)c3)cc2C(F)(F)F)CC1	CF NFkB block 55!, Peg3 prom inh 104, KKLEB tox -53!
CC(C)SC1=NC(C)(C)C=C(/C=C/c2c(Cl)cccc2Cl)N1	none
CC(C(=O)NCc1ccccc1)n1c(CSCCOc2ccccc2)nc2ccccc21 (centres undefined)	none (no result: CF NFkB block, Peg3 prom inh, TRPM1 prom inh, KKLEB tox)
Cc1ccc(C23CC4CC(CC(CC(=O)NC(C)(C)CO)(C4)C2)C3)cc1	none
CC(=O)N/C(=C\c1ccc(Cl)cc1)C(=O)O	none (no result: TRPM1 prom inh)
O=C(CC1NCCc2ccccc21)Nc1ccc(Cl)cc1 (centres undefined)	none
Nc1nc(=S)c2[nH]cnc2[nH]1	Peg3 prom inh 62.9, TRPM1 prom inh 78.2
COc1ccccc1NC(=O)C(C)OC(=O)C1CCN(S(=O)(=O)c2ccc(C)c(C)c2)CC1 (centres undefined)	none
Cc1ccc(N=C2SC(C(=O)Nc3ccc(OC(F)(F)F)cc3)C(N)=C2C(=O)Nc2c(C)cc(C)cc2C)cc1 (centres undefined)	CF NFkB block 72.1, KKLEB tox -59.9
COC(=O)c1ccc2c(=O)n(CCCCCC(=O)N3CCN(c4ccc(F)cc4)CC3)c(=O)[nH]c2c1	Peg3 prom inh 89.8
